# Laboratory results reported in the supplement of paper PMC12282887.
# ± gives the standard deviation of the averaged measurements.
# Experiments:
# Test in all cases: promoter activity interaction Z-score (Lux/OD deviation from empty-vector control); higher = stronger promoter induction by the compound
# [1] = tested on: E. coli BW25113 robp lux reporter
# Method in brief: (§1)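 E. coli BW25113, as wild type or one of three single-gene deletion strains, carried low-copy luxCDABE promoter reporters and grew in 40 µl LB Lennox in 384-well plates at 37°C, with OD600 and luminescence read every 30 min for 12 h. Each compound was run at four 1:2 dilutions in biological duplicates, integration spanned 0–8 h for wild type and 1–9 h for deletion strains, and wells under 10% of the median growth value were dropped. The score is the Z-transformed residual of growth-normalised luminescence fitted against a control.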
# [2] = tested on: E. coli BW25113 soxSp lux reporter
# Method in brief: as §1
# [3] = tested on: E. coli BW25113 tolCp lux reporter
# Method in brief: as §1
# [4] = 17 µg/ml, genetic background: wild type
# [5] = 17 µg/ml, genetic background: ΔmarA
# [6] = 17 µg/ml, genetic background: Δrob
# [7] = 17 µg/ml, genetic background: ΔsoxS
# [8] = 34 µg/ml, genetic background: wild type
# [9] = 34 µg/ml, genetic background: ΔmarA
# [10] = 34 µg/ml, genetic background: Δrob
# [11] = 34 µg/ml, genetic background: ΔsoxS
# [12] = 68.1 µg/ml, genetic background: wild type
# [13] = 68.1 µg/ml, genetic background: ΔmarA
# [14] = 68.1 µg/ml, genetic background: Δrob
# [15] = 68.1 µg/ml, genetic background: ΔsoxS
# [16] = 136.2 µg/ml, genetic background: wild type
# [17] = 136.2 µg/ml, genetic background: ΔmarA
# [18] = 136.2 µg/ml, genetic background: Δrob
# [19] = 136.2 µg/ml, genetic background: ΔsoxS
structure (smiles),measurement,setting,value
C[C@]12CC[C@@H]3c4ccc(O)cc4CC[C@H]3[C@@H]1CC[C@@H]2O [Estradiol],promoter activity interaction Z-score,[1]; [4],0.7215 ± 0.0031
same,promoter activity interaction Z-score,[1]; [5],0.25 ± 0.44
same,promoter activity interaction Z-score,[1]; [6],-0.0547 ± 0.13
same,promoter activity interaction Z-score,[1]; [7],0.453 ± 0.085
same,promoter activity interaction Z-score,[1]; [8],-0.0162 ± 0.89
same,promoter activity interaction Z-score,[1]; [9],-0.0102 ± 0.92
same,promoter activity interaction Z-score,[1]; [10],-0.0213 ± 0.28
same,promoter activity interaction Z-score,[1]; [11],0.926 ± 0.78
same,promoter activity interaction Z-score,[1]; [12],0.13 ± 0.81
same,promoter activity interaction Z-score,[1]; [13],1.9 ± 0.56
same,promoter activity interaction Z-score,[1]; [14],-0.509 ± 0.5
same,promoter activity interaction Z-score,[1]; [15],0.373 ± 0.42
same,promoter activity interaction Z-score,[1]; [16],0.104 ± 0.37
same,promoter activity interaction Z-score,[1]; [17],0.282 ± 0.21
same,promoter activity interaction Z-score,[1]; [18],-0.478 ± 0.3
same,promoter activity interaction Z-score,[1]; [19],0.863 ± 0.52
same,promoter activity interaction Z-score,[2]; [4],0.266 ± 0.12
same,promoter activity interaction Z-score,[2]; [5],0.0464 ± 0.17
same,promoter activity interaction Z-score,[2]; [6],-0.0494 ± 0.027
same,promoter activity interaction Z-score,[2]; [7],0.159 ± 0.028
same,promoter activity interaction Z-score,[2]; [8],-0.15 ± 0.012
same,promoter activity interaction Z-score,[2]; [9],0.102 ± 0.021
same,promoter activity interaction Z-score,[2]; [10],-0.334 ± 0.0093
same,promoter activity interaction Z-score,[2]; [11],0.0514 ± 0.057
same,promoter activity interaction Z-score,[2]; [12],-0.196 ± 0.013
same,promoter activity interaction Z-score,[2]; [13],0.057 ± 0.029
same,promoter activity interaction Z-score,[2]; [14],-0.104 ± 0.2
same,promoter activity interaction Z-score,[2]; [15],0.254 ± 0.52
same,promoter activity interaction Z-score,[2]; [16],-0.422 ± 0.035
same,promoter activity interaction Z-score,[2]; [17],-0.276 ± 0.077
same,promoter activity interaction Z-score,[2]; [18],-0.275 ± 0.2
same,promoter activity interaction Z-score,[2]; [19],-0.137 ± 0.099
same,promoter activity interaction Z-score,[3]; [4],0.895 ± 0.21
same,promoter activity interaction Z-score,[3]; [5],-0.343 ± 0.88
same,promoter activity interaction Z-score,[3]; [6],-0.103 ± 1
same,promoter activity interaction Z-score,[3]; [7],-0.491 ± 0.4
same,promoter activity interaction Z-score,[3]; [8],-0.0124 ± 0.71
same,promoter activity interaction Z-score,[3]; [9],-0.745 ± 0.26
same,promoter activity interaction Z-score,[3]; [10],-0.126 ± 1.3
same,promoter activity interaction Z-score,[3]; [11],0.321 ± 0.44
same,promoter activity interaction Z-score,[3]; [12],-0.293 ± 0.52
same,promoter activity interaction Z-score,[3]; [13],0.492 ± 0.095
same,promoter activity interaction Z-score,[3]; [14],0.143 ± 0.3
same,promoter activity interaction Z-score,[3]; [15],0.521 ± 0.57
same,promoter activity interaction Z-score,[3]; [16],0.506 ± 0.79
same,promoter activity interaction Z-score,[3]; [17],-0.446 ± 0.55
same,promoter activity interaction Z-score,[3]; [18],-0.721 ± 0.35
same,promoter activity interaction Z-score,[3]; [19],0.191 ± 0.75
